Assay outcomes deposited in PubChem BioAssay by National Center for Advancing Translational Sciences (NCATS).
KDM4E inh: inhibitors of human JMJD2E histone demethylase; B2RXH2; JMJD2E catalytic domain, FDH-coupled NADH fluorescence (FDH is formaldehyde dehydrogenase); Potency, µM (doses to about 57.1 µM), usual class: inhibitors; 1.6% of 230,000 active; active = well fitted inhibition curve with a large enough effect, not every such curve was filed as active; inconclusive = small, poorly fitted or top-dose-only effect, or another doubt; inactive = no such curve, though single readings can be large or run the other way; note: nearly all actives have a fitted effect of over 50% in size
Target sequence (B2RXH2 1-337 limits assumed): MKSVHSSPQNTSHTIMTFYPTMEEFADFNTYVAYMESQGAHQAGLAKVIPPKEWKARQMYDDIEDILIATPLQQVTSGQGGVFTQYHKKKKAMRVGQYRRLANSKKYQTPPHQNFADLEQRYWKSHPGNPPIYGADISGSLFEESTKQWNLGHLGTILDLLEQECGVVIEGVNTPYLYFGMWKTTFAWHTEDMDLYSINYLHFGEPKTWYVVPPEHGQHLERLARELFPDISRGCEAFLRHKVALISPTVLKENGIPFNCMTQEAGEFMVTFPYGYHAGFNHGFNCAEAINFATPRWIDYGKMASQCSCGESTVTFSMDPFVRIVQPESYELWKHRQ
TRb-SRC2 inh: inhibitors of human thyroid hormone receptor beta-SRC2 interaction; P10828; TRbeta-SRC2 peptide binding, fluorescence polarization; receptor liganded with 1 µM T3; Potency, µM (series often up to 106 µM), hits mostly inhibitors; 0.065% of 280,000 active; AID 1469; note: nearly all actives have a fitted effect of over 50% in size
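Decrease in fluorescence polarization of 20 nM Texas Red SRC2 coactivator peptide flagged inhibition of its binding to 0.6 uM TRb LBD; 1 uM T3 included, incubation 5 hr, ex 555/em 632 nm.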
TexasRed fluor: counter-screen for TRb-SRC2 inhibitors: fluorescence interference; TRb/SRC2 Texas Red total fluorescence interference; Potency, µM (titrated, usually from 106 µM); 0.29% of 280,000 active; AID 1479; active = well fitted curve in either direction with a large enough effect; inconclusive = small, poorly fitted or top-dose-only effect
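Flags fluorescent or light-absorbing compounds by total fluorescence, S + 2P, at 555 nm excitation and 632 nm emission. Mixture: 20 nM Texas Red SRC2 peptide, 0.6 uM human TRb LBD, 1 uM T3, 5% DMSO; compound exposure 5 h at ambient temperature.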
Tau ThT inhib: blocks human tau fibril formation measured by thioflavin T. Potency, µM (highest dose often 57.4 µM), usual class: inhibitors. recombinant tau K18 P301L, heparin-induced fibrillization, ThT fluorescence. AID 1460. P10636. 2.1% of 270,000 active; note: nearly all actives have a fitted effect of over 55% in size
Target sequence (P10636 561-689 P618L limits assumed): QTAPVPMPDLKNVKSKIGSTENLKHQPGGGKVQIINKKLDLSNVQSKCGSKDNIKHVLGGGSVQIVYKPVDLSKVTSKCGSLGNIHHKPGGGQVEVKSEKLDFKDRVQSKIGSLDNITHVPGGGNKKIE
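Recombinant human tau K18 fragment […] carrying P301L, 15 uM unlabeled plus 0.24 uM Alexa 594-labeled, was fibrillized with 20 uM heparin in 100 mM sodium acetate pH 7 for 6 hr at 37 C; 30 uM ThT fluorescence read after 1 hr.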
Tau fluor counter: counter-screen for tau fibril formation inhibitors. tau K18 P301L Alexa594 fluorescence, heparin fibrillization. Potency, µM (titrated, usually from 57.7 µM). 0.93% of 280,000 active; note: nearly all actives have a fitted effect of over 55% in size
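Human tau K18 P301L (15 uM unlabeled, 0.24 uM Alexa 594-labeled) in 100 mM sodium acetate pH 7 with 20 uM heparin, 6 hr at 37 C. ThT 30 uM added, 1 hr ambient; Alexa 594 FP and total fluorescence read at 555/632 nm.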
Tau FP inhib: tau fibrillization inhibition (FP); P10636; K18 P301L tau heparin fibrillization, Alexa594 FP, 6 h; Potency, µM (series often up to 57.7 µM), actives largely listed as inhibitors; 0.39% of 280,000 active; AID 1468; note: nearly all actives have a fitted effect of over 55% in size
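Recombinant K18 P301L […], labeled with Alexa 594 at 0.24 uM over 15 uM unlabeled; heparin inducer 20 uM final; 37 C, 6 hr; FP endpoint.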
Each line names hits and unclear results; the compound was inactive in the other large screens; ! = not active in a repeat; [ ] = remark or other dose. A selection: hits, their analogues and other compounds. The true share with any hit is near 3.5%. Unless noted, calls come from the whole dose curve; as a rule, active = well fitted curve in the direction sought with a large enough effect; inconclusive = small, poorly fitted or top-dose-only effect, or another doubt; inactive = no such curve, though single readings can be large; an effect the other way counts as inactive or inconclusive.

CC1(C)C(O)CC(O)[C@]2(C)C1CC(O)[C@]1(C)C2CC[C@@]2(C)C(c3ccoc3)OC(=O)C3O[C@]312 (some centres not stated)	none
Cc1cccc(OP(=O)(NCc2ccccc2)Oc2cccc(C)c2)c1	Tau ThT inhib inconclusive
COc1ccc2o/c(=N\O)c(C(=O)Nc3ccc(C)cc3)cc2c1	Tau ThT inhib 15.8µM
COC(=O)C(O)(c1ccc(N(C)C(=O)c2cccs2)cc1)C(F)(F)F (configuration not stated)	none
CCCCC/C=C\C/C=C\C/C=C\C/C=C\CCCC(=O)Nc1ccc(O)cc1C	TexasRed fluor 3.55µM![quencher], Tau ThT inhib inconclusive, Tau fluor counter inconclusive (no result: KDM4E inh)
CC1Oc2cc3c(-c4c(O)cc(O)c5c(O)c6c(cc45)OC(C)C(C)C6=O)c(O)cc(O)c3c(O)c2C(=O)C1C (configuration not stated)	KDM4E inh 20µM, TexasRed fluor inconclusive, Tau ThT inhib 12.6µM, Tau fluor counter 12.6µM[quencher], Tau FP inhib inconclusive
O=C(N/N=C/c1c(O)n(CCC2=CCCCC2)c(=O)[nH]c1=O)c1ccccc1	KDM4E inh inconclusive, TexasRed fluor inconclusive, Tau ThT inhib inconclusive
C[C@]12CC[C@@H]3c4cc(O)c(O)cc4CC[C@H]3[C@@H]1CC[C@@H]2O	KDM4E inh inconclusive, Tau ThT inhib inconclusive, Tau fluor counter inconclusive
C[C@]12CC[C@@H]3c4ccc(O)c(O)c4CC[C@H]3[C@@H]1CC[C@@H]2O	KDM4E inh 1.41µM, Tau ThT inhib 14.1µM, Tau fluor counter inconclusive, Tau FP inhib inconclusive
COc1ccc(/C=C/C(=O)Nc2ccc(C)cc2)cc1	TexasRed fluor inconclusive, Tau FP inhib inconclusive (no result: KDM4E inh)
COc1cc2c(cc1OC)-c1c(OC)c(OC)c(CO)c3c1C(C2)N(C)CC3 (configuration not stated)	KDM4E inh inconclusive
CC(C)CN(CC(C)C)c1ccc(C=C2C(=O)NC(=S)NC2=O)cc1[N+](=O)[O-]	KDM4E inh inconclusive, Tau ThT inhib 25.1µM, Tau fluor counter inconclusive, Tau FP inhib inconclusive
C=CCN1CC[C@]23c4c5ccc(O)c4O[C@@H]2C(=O)CC[C@]3(O)[C@H]1C5	KDM4E inh inconclusive
O=c1c2ccccc2[se]n1-c1ccccc1	KDM4E inh 0.398µM, Tau ThT inhib inconclusive, Tau fluor counter inconclusive, Tau FP inhib inconclusive
CCNC(=O)NC(=O)/C(C#N)=N/OC	none (no result: KDM4E inh, Tau ThT inhib, Tau fluor counter, Tau FP inhib)
COc1cc2c(cc1O)C[C@H]1c3c(cc(OC)c(O)c3-2)CCN1C	KDM4E inh inconclusive, Tau ThT inhib 14.1µM, Tau fluor counter inconclusive, Tau FP inhib inconclusive
CCCCC/C=C\C/C=C\C/C=C\C/C=C\CCCC(=O)Nc1ccc(O)cc1	Tau ThT inhib inconclusive, Tau fluor counter 14.1µM[quencher], Tau FP inhib inconclusive
COc1cc2c(cc1OC)-c1c(OC)c(OC)c(C=O)c3c1[C@H](C2)N(C)CC3	KDM4E inh inconclusive, Tau ThT inhib 22.4µM, Tau fluor counter inconclusive, Tau FP inhib inconclusive
Cc1ccccc1N1CCN(S(=O)(=O)c2nnc(NC(=O)c3ccc(Cl)cc3)s2)CC1	Tau ThT inhib inconclusive (no result: KDM4E inh)
O=C(Cn1ncc2c3ccccc3n(Cc3ccc(F)cc3)c2c1=O)N1CCC2(CC1)OCCO2	KDM4E inh inconclusive, Tau FP inhib inconclusive
C=CCN1CCc2cccc3c2C1Cc1ccc(O)c(O)c1-3 (configuration not stated)	KDM4E inh inconclusive, TexasRed fluor inconclusive, Tau ThT inhib 14.1µM, Tau fluor counter 14.1µM[quencher], Tau FP inhib inconclusive
Cc1ccc(N2C(=O)NC(=O)/C(=C\C=C\c3ccco3)C2=O)cc1C	Tau ThT inhib 12.6µM, Tau FP inhib inconclusive
COc1ccc2c(c1O)-c1cccc3c1C(C2)N(C)CC3 (configuration not stated)	KDM4E inh inconclusive, Tau ThT inhib inconclusive, Tau FP inhib inconclusive
O=C(N/N=C/c1c(O)n(CCC2=CCCCC2)c(=S)[nH]c1=O)c1ccccc1	KDM4E inh inconclusive, Tau ThT inhib 25.1µM, Tau fluor counter inconclusive, Tau FP inhib inconclusive
CCOC(=O)CC(NC(=O)C(Cc1ccc(N(CCCl)CCCl)cc1)NC(C)=O)C(=O)OCC (configuration not stated)	KDM4E inh 10µM
Oc1cccc2cccnc12	KDM4E inh 11.2µM
CN(C)c1ccc(/C=C/C=C2/C(=O)NC(=O)N(c3ccccc3)C2=O)cc1	TRb-SRC2 inh inconclusive, TexasRed fluor 3.16µM[fluorescent], Tau ThT inhib 3.98µM, Tau fluor counter inconclusive, Tau FP inhib inconclusive
CCCCC/C=C\C/C=C\C/C=C\C/C=C\CCCC(=O)NCCc1ccc(O)c(O)c1	Tau ThT inhib inconclusive, Tau fluor counter inconclusive, Tau FP inhib inconclusive
COc1ccc(OC)c(N2Cc3ccccc3C2=N)c1	none
CN1CCc2cc(O)cc3c2C1Cc1ccc(O)c(O)c1-3 (configuration not stated)	KDM4E inh inconclusive, Tau ThT inhib 15.8µM, Tau fluor counter 17.8µM[quencher], Tau FP inhib 39.8µM
O=C1OC(=O)C2C3CCC(O3)C12 (configuration not stated)	KDM4E inh 22.4µM!
CCOC(=O)c1cncn1C(C)c1ccccc1 (configuration not stated)	none
C/C=C(/C)C(=O)O[C@H]1C(C)=C2[C@H]([C@@H]1OC(=O)CCCCCCC)[C@@](C)(OC(C)=O)C[C@H](OC(=O)CCC)[C@@]1(O)[C@H]2OC(=O)[C@@]1(C)O	Tau ThT inhib inconclusive (no result: KDM4E inh)
O=C(N/N=C/c1c(O)n(-c2ccccc2)c(=S)[nH]c1=O)c1ccccc1	KDM4E inh 28.2µM (no result: Tau ThT inhib)
CCCCCCCCCCCCCC(=O)OC1C(C)[C@@]2(O)C(C=C(CO)C[C@]3(O)C(=O)C(C)=C[C@H]23)[C@@H]2C(C)(C)[C@]12OC(C)=O (some centres not stated)	KDM4E inh inconclusive
O=C1NC(=O)N(c2ccccc2)C(=O)/C1=C/C=C/c1ccco1	none (no result: Tau ThT inhib, Tau fluor counter, Tau FP inhib)
Cc1cccc(N2C(=O)NC(=O)/C(=C\C=C\c3ccco3)C2=O)c1	Tau ThT inhib 10µM, Tau FP inhib inconclusive
CC[N+](C)(CC)CCCOC(=O)C(O)(c1ccccc1)C1CCCCC1 (configuration not stated)	none
Cc1ccc(N2C(=O)NC(=O)/C(=C\C=C\c3ccco3)C2=O)cc1	Tau fluor counter inconclusive, Tau FP inhib 12.6µM (no result: Tau ThT inhib)
CCN1C[C@]2(COC)[C@H](O)C[C@H](OC)[C@]34C1C([C@H](OC)[C@H]23)[C@]1(OC(C)=O)C2[C@@H](OC(=O)c3ccccc3)C(O)(C[C@H]24)[C@@H](OC)[C@@H]1O	none (no result: KDM4E inh)
CN1C(=O)/C(=C/C=C/c2ccco2)C(=O)NC1=S	KDM4E inh inconclusive, Tau fluor counter inconclusive, Tau FP inhib inconclusive (no result: Tau ThT inhib)
CN(C(=O)Oc1cccc2cccnc12)c1ccccc1	none
